In the supplement of paper PMC6089552:
Hit rate of the full screen: of about 3,200 compounds, about 300 (9.4%) showed activity. What follows is part of a selection rich in actives, with near analogues and random picks from the rest.

Test system: A673/TR/shEF
Test: cell viability (LOESS-normalised, relative to median of negative controls) (log2 ratio); higher = more viable cells (less compound effect), active = hit call of the paper (over 3 MAD below the median)
Details: treatment time: 72 h
Method in brief: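 A673/TR/shEF Ewing sarcoma cells were plated at 1,500 per well in 384-well plates and cultured with or without doxycycline, added 24 h before compounds, to induce EWS-FLI1 shRNA knockdown. Library compounds at two or more concentrations, alongside DMSO controls, were applied for three days. Cell viability was measured by CellTiter-Glo luminescence on an Envision reader. Readings were LOESS-corrected per plate, divided by the median of negative controls and log2-transformed, and hits were wells lying at least three median absolute deviations from the median of all screened wells.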

[1] = 0.25 µM, library screen: screen2, EWS-FLI1 expression: high (no doxycycline)
[2] = 0.25 µM, library screen: screen2, EWS-FLI1 expression: low (doxycycline-induced shRNA knockdown)
[3] = 2.5 µM, library screen: screen2, EWS-FLI1 expression: high (no doxycycline)
[4] = 2.5 µM, library screen: screen2, EWS-FLI1 expression: low (doxycycline-induced shRNA knockdown)
[5] = 0.25 µM, library screen: screen1, EWS-FLI1 expression: high (no doxycycline)
[6] = 0.25 µM, library screen: screen1, EWS-FLI1 expression: low (doxycycline-induced shRNA knockdown)
[7] = 2.5 µM, library screen: screen1, EWS-FLI1 expression: high (no doxycycline)
[8] = 2.5 µM, library screen: screen1, EWS-FLI1 expression: low (doxycycline-induced shRNA knockdown)
[9] = 0.103 µM, library screen: screen3, EWS-FLI1 expression: high (no doxycycline)
[10] = 0.103 µM, library screen: screen3, EWS-FLI1 expression: low (doxycycline-induced shRNA knockdown)
[11] = 0.308 µM, library screen: screen3, EWS-FLI1 expression: high (no doxycycline)
[12] = 0.308 µM, library screen: screen3, EWS-FLI1 expression: low (doxycycline-induced shRNA knockdown)
[13] = 0.926 µM, library screen: screen3, EWS-FLI1 expression: high (no doxycycline)
[14] = 0.926 µM, library screen: screen3, EWS-FLI1 expression: low (doxycycline-induced shRNA knockdown)
[15] = 2.8 µM, library screen: screen3, EWS-FLI1 expression: high (no doxycycline)
[16] = 2.8 µM, library screen: screen3, EWS-FLI1 expression: low (doxycycline-induced shRNA knockdown)
[17] = 8.3 µM, library screen: screen3, EWS-FLI1 expression: high (no doxycycline)
[18] = 8.3 µM, library screen: screen3, EWS-FLI1 expression: low (doxycycline-induced shRNA knockdown)
[19] = 25 µM, library screen: screen3, EWS-FLI1 expression: high (no doxycycline)
[20] = 25 µM, library screen: screen3, EWS-FLI1 expression: low (doxycycline-induced shRNA knockdown)

Measured: cell viability (log2)

COc1cc(CCN)ccc1O
inactive: [1] 0.212 | [2] 0.0815 | [3] 0.12 | [4] 0.0385

NCCc1ccc(S(=O)(=O)F)cc1
active: [1] -0.0889
inactive: [2] 0.067 | [3] -0.0377 | [4] 0.0161

NCCc1ccc(O)cc1
inactive: [5] 0.0239 | [6] 0.0662 | [1] 0.157 | [2] 0.123 | [7] 0.134 | [8] 0.0729 | [3] 0.116 | [4] 0.0531

COc1ccc2c(c1OC)C(=O)O[C@H]2[C@@H]1c2cc3c(cc2CCN1C)OCO3
inactive: [1] 0.0965 | [2] 0.0835 | [3] 0.18 | [4] 0.113

COc1cc([C@@H]2c3cc4c(cc3[C@H](OC(C)=O)[C@H]3COC(=O)[C@H]23)OCO4)cc(OC)c1OC
active: [5] -3.77 | [6] -0.983 | [7] -3.58 | [8] -1.13

COc1cc([C@@H]2c3cc4c(cc3[C@H](O)[C@H]3COC(=O)[C@H]23)OCO4)cc(OC)c1OC
inactive: 0.025 µM, library screen: screen2, EWS-FLI1 expression: high (no doxycycline) 0.106 | 0.025 µM, library screen: screen2, EWS-FLI1 expression: low (doxycycline-induced shRNA knockdown) 0.109 | [1] 0.0134 | [2] 0.0379
active: [5] -3.56 | [6] -1.09 | [7] -4.23 | [8] -0.986 | [3] -1.33 | [4] -0.175 | 25 µM, library screen: screen2, EWS-FLI1 expression: high (no doxycycline) -2.9 | 25 µM, library screen: screen2, EWS-FLI1 expression: low (doxycycline-induced shRNA knockdown) -0.496

COc1ccc2c(c1O)-c1c3c(cc4c1[C@H](C2)N(C)CC4)OCO3
inactive: [1] 0.104 | [2] 0.0658 | [3] 0.0733 | [4] 0.132

COc1ccc2c(c1OC)C(=O)O[C@H]2[C@H]1c2cc3c(cc2CCN1C)OCO3
inactive: [5] 0.11 | [6] 0.0969 | [7] -0.0012 | [8] 0.0503

COc1cc([C@@H]2c3cc4c(c(O)c3C[C@H]3COC(=O)[C@@H]32)OCO4)cc(OC)c1OC
inactive: [5] 0.0843 | [6] 0.0231
active: [7] -3 | [8] -0.852

COc1cc([C@@H]2c3cc4c(cc3[C@H](O)[C@H]3COC(=O)[C@@H]23)OCO4)cc(OC)c1OC
inactive: [5] 0.0302 | [6] 0.00961
active: [7] -2.1 | [8] -0.572

CCCN(CCC)[C@@H]1CCc2c(F)ccc(O)c2C1
inactive: [1] 0.13 | [2] 0.0763 | [3] 0.181 | [4] 0.101

O=C1NCN(c2ccccc2)C12CCN(CC1COc3ccccc3O1)CC2 (stereo unspecified)
inactive: [1] 0.177 | [2] 0.0806 | [3] 0.104 | [4] 0.0692

C/C=C(\C)C(=O)O[C@H]1C[C@@H](OC(C)=O)[C@@]2(C(=O)OC)CO[C@H]3[C@@H](O)[C@@](C)([C@]45O[C@@]4(C)[C@H]4C[C@@H]5O[C@@H]5OC=C[C@@]54O)[C@H]4[C@]1(CO[C@]4(O)C(=O)OC)[C@@H]32
inactive: [5] 0.103 | [6] 0.0233 | [7] 0.139 | [8] -0.02

Cc1cccc(C)c1NC(=O)CN1CCCC1=O
inactive: [9] 0.119 | [10] -0.000586 | [11] 0.107 | [12] 0.118 | [13] 0.135 | [14] 0.0891 | [15] 0.156 | [16] 0.0751 | [17] 0.15 | [18] 0.0489 | [19] 0.154 | [20] 0.0876

O=c1ccc2cc(O[C@@H]3OC(CO)[C@@H](O)C(O)C3O)c(O)cc2o1 (stereo partly specified)
inactive: [5] 0.0986 | [6] -0.0879 | [7] 0.201 | [8] 0.107

CC(C)N(C(=O)SCC(Cl)=C(Cl)Cl)C(C)C
inactive: [5] 0.0806 | [6] 0.0889 | [7] -0.00898 | [8] 0.0996

CC1=C2C[C@H]3[C@@H](CC=C4C[C@@H](O)CC[C@@]43C)[C@@H]2CC[C@]12O[C@@H]1C[C@H](C)CN[C@H]1[C@H]2C
inactive: [9] 0.00521 | [10] 0.0036 | [11] 0.012 | [12] 0.0389 | [13] -0.00313 | [14] 0.0472 | [15] 0.0157 | [16] 0.0183 | [17] -0.0322 | [18] 0.102 | [19] -0.00963 | [20] 0.053

Cc1cccc(CN2CCN(Cc3ccc(F)cc3)CC2)c1
inactive: [5] 0.0688 | [6] 0.0518 | [7] 0.143 | [8] 0.0989

C[C@H]1OC[C@@H](C[N+](C)(C)C)O1
inactive: [1] 0.185 | [2] 0.123 | [3] 0.146 | [4] 0.0964

C[C@H]1O[C@@H](C[N+](C)(C)C)CS1
inactive: [1] 0.209 | [2] 0.0237 | [3] -0.0233 | [4] 0.035

O=C(OC1CC2CCC(C1)[N+]21CCCC1)C(O)(c1ccccc1)c1ccccc1 (stereo unspecified)
inactive: [9] 0.0271 | [10] 0.0529 | [11] 0.0379 | [12] 0.0384 | [13] -0.0177 | [14] 0.0427 | [15] 0.0921 | [16] 0.0957 | [17] 0.022 | [18] 0.0679 | [19] 0.0665 | [20] 0.0295

C=C1[C@H]2CCC3[C@@](CC[C@@H]4[C@H](C(=O)O)C[C@@H](O[C@H]5O[C@H](CO)[C@@H](OS(=O)(=O)O)[C@H](OS(=O)(=O)O)[C@H]5OC(=O)CC(C)C)C[C@@]34C)(C2)[C@H]1O (stereo partly specified)
inactive: [5] 0.138 | [6] 0.098 | [7] 0.0683 | [8] 0.0267

COc1nc(NC(C)C)nc(NC(C)C)n1
inactive: [5] -0.00161 | [6] 0.0381 | [7] 0.104 | [8] 0.186

COC(=O)/C=C(\C)OP(=O)(OC)OC
inactive: [5] -0.00893 | [6] -0.0133 | [7] 0.034 | [8] 0.0603

CCC(C)C(OC(C)=O)C(=O)O[C@H]1[C@H](O)C2[C@@]3(C)C=CC(=O)C(C)(C)C3C[C@@H](OC(=O)C(O)C(C)C)[C@@]2(C)[C@@]23O[C@@H]2C[C@@H](c2ccoc2)[C@]13C (stereo partly specified)
inactive: [5] 0.0564 | [6] 0.0957 | [7] 0.0934 | [8] 0.141

CN(C)[C@@H]1C(=O)C(C(N)=O)=C(O)[C@@]2(O)C(=O)C3=C(O)c4c(O)cccc4[C@@](C)(O)[C@H]3[C@H](O)[C@@H]12
inactive: [9] 0.0702 | [10] 0.0143 | [5] 0.0991 | [6] 0.163 | [11] 0.0382 | [12] 0.159 | [13] 0.119 | [14] 0.101 | [7] 0.158 | [8] 0.172 | [15] 0.158 | [16] 0.126 | [17] 0.103 | [18] 0.0656 | [19] 0.0616 | [20] 0.0848

CN(C)[C@@H]1C(=O)C(C(N)=O)=C(O)[C@@]2(O)C(=O)C3=C(O)c4c(O)cccc4[C@@](C)(O)[C@H]3C[C@@H]12
active: [5] -0.127
inactive: [6] 0.111 | [7] -0.0332 | [8] 0.155

CN1Cc2c(ccc3c2OCO3)[C@@H]2[C@H]1c1cc3c(cc1C[C@@H]2O)OCO3
inactive: [5] 0.0821 | [6] 0.0876 | [7] -0.0483 | [8] 0.0764

Ic1ccccc1CN[C@H]1C2CCN(CC2)[C@H]1C(c1ccccc1)c1ccccc1
inactive: [1] 0.128 | [2] 0.206 | [3] 0.245 | [4] 0.191

CC1(C)C(=O)C=C[C@]2(C)C1=C(O)C(=O)[C@@]1(C)[C@H]2CC[C@]2(C)[C@@H](c3ccoc3)C[C@@H]3O[C@]312
inactive: [5] 0.0131 | [6] 0.0981 | [7] -0.0522 | [8] 0.0901

CCCC(C)C1(CC)C(=O)NC(=S)NC1=O (stereo unspecified)
inactive: [5] 0.047 | [6] -0.0503 | [7] 0.164 | [8] 0.136

CNC(=O)Oc1cccc2c1OC(C)(C)O2
inactive: [5] 0.147 | [6] 0.159 | [7] 0.155 | [8] 0.0893

CCCCCC[C@H]1C(=O)O[C@H](C)[C@H](NC(=O)c2cccc(NC=O)c2O)C(=O)O[C@@H](C)[C@@H]1OC(=O)CC(C)C
active: [5] -0.888 | [6] -0.636 | [7] -1.71 | [8] -0.774

Cc1ccc2cc3c(ccc4ccccc43)c3c2c1CC3
inactive: [5] 0.0577 | [6] -0.00243 | [7] 0.111 | [8] 0.12

CC(C)Oc1cccnc1N(C)C1CCN(Cc2ccc(I)cc2)CC1
inactive: [1] 0.0944 | [2] 0.0215 | [3] 0.21 | [4] 0.0697

CC(C)N(C(=O)CCl)c1ccccc1
inactive: [5] 0.0295 | [6] 0.0848 | [7] 0.154 | [8] 0.0575

O=C(O)CNCP(=O)(O)O
inactive: [5] 0.0875 | [6] 0.0822 | [7] 0.124 | [8] 0.106

NCC(O)c1cc(O)c(O)cc1F (stereo unspecified)
inactive: [1] 0.233 | [2] 0.183 | [3] 0.0966 | [4] 0.0732

CC(=O)Oc1ccc(Cl)c2cccnc12
inactive: [5] 0.106 | [6] 0.136 | [7] 0.0698 | [8] 0.0992

CCCCOC(=O)c1ccccc1C(=O)OCCCC
inactive: [5] 0.118 | [6] 0.0394 | [7] 0.0831 | [8] -0.283

C[CH2][Hg][S]c1ccccc1C(=O)O
inactive: [6] -0.123
active: [5] -0.15 | [7] -3.6 | [8] -2.98

CNc1ccccc1C(=O)O
inactive: [5] 0.0696 | [6] 0.0258 | [7] 0.131 | [8] 0.00755
